The structures appear in SMILES notation. Screen size: about 69,000 compounds; about 8,600 (12%) showed an effect of 50% or more. The full list was thinned out, with strong results kept by preference.

Drawing on ChEMBL document CHEMBL4513216, “Probing the Open Global Health Chemical Diversity Library for Multistage-Active Starting Points for Next-Generation Antimalarials” (ACS Infect Dis, 2020), this text covers INHIBITION for 28 compounds.

The assay has as its system Plasmodium berghei. The assay can be described thus: Screen against P. berghei liver stage (PbLuc), transformed with Luciferase, at 10uM. The class given is functional, HepG2. As to conditions: tested at 10 uM.
As to `COc1cc2c(cc1OC)C(=O)C(Sc1nncn1C)C2` (stereo not drawn), the INHIBITION is given as 6.67%.

On to `Cc1nnc(-c2cccc(N3CCC(NC(C)CC(C)C)CC3)c2)s1` (stereo not drawn), for which the INHIBITION stood at 62.4%.

Regarding `CC(C)OCCSc1nnnn1C1CCOCC1`, the INHIBITION came out at 26.9%.

`CC(c1c(F)cccc1F)N1CCN(Cc2nccn2C)CC1` (stereo not drawn): the INHIBITION is reported as 19.2%.

Consider `CCC[C@H]1CN(Cc2ccc(N(C)C)nc2)C[C@@H]1NS(=O)(=O)CC`, for which the INHIBITION came to 46.6%.

Take `Cc1noc(C)c1CN(C)Cn1c(=O)n(C)c2ccccc21`: the INHIBITION is recorded as 28.2%.

As to `CSCCc1c(-c2ccccc2)ncn1[C@H]1C[C@@H](C(=O)O)N(C)C1`, the INHIBITION stood at 19.5%.

With `COCC(=O)N1C[C@H]2CNC[C@@]2(C(=O)NCc2snnc2C)C1`, the INHIBITION is reported as -21.8%.

In the case of `CN(Cc1cccc(OC(F)(F)F)c1)C(=O)c1ccncc1F`, the INHIBITION is listed as 39.4%.

With `COc1ccnc(N2CCCN(Cc3ncc(C(C)C)o3)CC2)n1`, the INHIBITION is listed as 9.76%.

For `CC(C)(C)Oc1ccc(NCC(=O)NCc2ccco2)cc1`, the INHIBITION is 16.1%.

Turning to `CCN(CC)C(=O)Cn1cc(-c2nc(-c3ccccc3C)no2)nn1`, the INHIBITION is listed as -19.1%.

With `COCCCN(Cc1cnc(-c2cccs2)nc1)C1CCN(C)CC1`, the INHIBITION is listed as 13%.

As to `O=C(c1ccncc1F)N1CC[C@@H]2OC(COCC3CC3)CC[C@@H]21` (stereo partly drawn), the INHIBITION is reported as 14.5%.

In the case of `CCN1CC(CN(C)Cc2nc(-c3ccoc3)oc2C)CC1=O` (stereo not drawn), the INHIBITION was 39.6%.

On to `CN(C)C1CCC2(CCN(Cc3nccn3C)CC2)c2ccccc21` (stereo not drawn), for which the INHIBITION stood at 66.3%.

With `O=C(c1cnoc1)N1CCC[C@]2(C[C@H](Oc3ncccc3F)CO2)C1`, the INHIBITION is reported as -28.2%.

Consider `NS(=O)(=O)c1cnc(NCC2(c3ccccc3)CCC2)s1`, for which the INHIBITION is 9.37%.

On to `N#Cc1cccc(N2CC3(CCN(C(=O)C4CC=CC4)C3)CC2=O)c1` (stereo not drawn), for which the INHIBITION was determined as 13.6%.

Consider `CCc1cc2c(N3CCCC(c4cc(C(N)=O)[nH]n4)C3)ncnc2s1` (stereo not drawn), for which the INHIBITION came to 55%.

Turning to `O=C(C1CCCO1)N1CCC(n2cc(-c3ccc(F)cc3)nn2)CC1` (stereo not drawn), the INHIBITION was -10.9%.

For `Cc1cc(CNC2(c3ccc(Cl)cc3)CC2)no1`, the INHIBITION was 16.8%.

Regarding `CN1CCN(Cc2ccccc2CNC(=O)c2ccc(Cl)cc2F)CC1`, the INHIBITION was 55.4%.

With `CN(C)c1ccc(C(=O)N2CCN(CC(C)(C)O)CC2)nn1`, the INHIBITION was 21.6%.

Consider `CNC(=O)Nc1cc(-c2ccccc2C)nn1CCO`, for which the INHIBITION was found to be -60%.

For `Fc1cccc(N2CCCC3(CN(Cc4ccncc4)CCO3)C2)c1` (stereo not drawn), the INHIBITION is recorded as 81.3%.

With `O=C([C@H]1CCCO1)N1CC[C@@H](O)[C@@H]1Cc1ccccc1`, the INHIBITION turned out to be 21.1%.

For the compound `Cc1cc(NC(=O)CN2CCn3c(nnc3C3CC3)C2)on1`, the INHIBITION came to 25.3%.
